In one experiment the test system is CRL-7250. In words: Cytotoxic Profiling of Annotated Libraries Using Quantitative High-Throughput Screening (AID 1296008). Also: nearly all actives have a fitted effect of over 60% in size. The note with it: Five cell lines viability, CellTiter-Glo ATP luminescence, 48-72 h; max response: active compounds read low. The method in brief:
(§1)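 Cells exposed to compounds for 48 or 72 hr at 37 degrees Celsius. Viability read as ATP-coupled luminescence with CellTiter-Glo after 10 min at room temperature.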

Another experiment relates to HEK293. Described as above. The note with it: Five cell lines viability, CellTiter-Glo ATP luminescence, 48-72 h; max response: active compounds read low. The method in brief:
as §1

Structures are written as SMILES. Inconclusive results are not listed. Unmarked numbers belong to inactive results. Calls of active or inactive are those of the source. Calls follow the shape of the dose curve; as a rule, active = well fitted inhibition curve with a large enough effect; inconclusive = small, poorly fitted or top-dose-only effect; inactive = flat fitted curve, though single readings scatter.

Experimental findings from PubChem BioAssay (NCATS) are described below.
% is scaled to controls: 0 for no effect and ±100 for the full control effect; potency is read from the fitted curve at half-maximal effect.

For the compound `O=C(Oc1ccccc1)c1cccc(C(=O)Oc2ccccc2)c1`, the max response with CRL-7250 was -12.1%; in the experiment on HEK293, 3.23%.
Turning to `O=C(O)/C=C(\CC(=O)O)C(=O)O`, in the experiment on CRL-7250, the max response was 4.3%. Also, in the experiment on HEK293, the result was inactive.
As for `C[N+]1(CC2COC(c3ccccc3)(c3ccccc3)O2)CCCCC1` (stereo not drawn), the max response in the experiment on CRL-7250 was 1.41%. The Potency with HEK293 is 10 µM (active).
Consider `Cc1ccc(C(=O)Oc2ccc(C(O)CNC(C)(C)C)cc2OC(=O)c2ccc(C)cc2)cc1` (stereo not drawn), for which the values for the max response in the experiment on CRL-7250 and with HEK293 were -6.97% and 1.15%, respectively.
The matching figures for `O=C1CCCc2c(O)cccc21`: -3.71% and -4.98%.
For the compound `Fc1ccc(C(c2ccc(F)cc2)N2CCNCC2)cc1`, in the experiment with CRL-7250, the compound was classed as inactive. Further, the max response with HEK293 was -6.69%.
With `CN(C)CCN(Cc1ccsc1)c1ccccn1`, the results for the max response in the experiment with CRL-7250 and in the experiment with HEK293 were -0.513% and -3.25%, respectively.
In the case of `CCOc1ccccc1OCC1CNCCO1` (stereo not drawn), the max response in the experiment with CRL-7250 is -6.41%. Also, the compound was classed as inactive in the experiment on HEK293.
Regarding `CCOC(=O)O[C@]1(C(=O)OCCl)CC[C@H]2[C@@H]3CCC4=CC(=O)C=C[C@]4(C)[C@H]3[C@@H](O)C[C@@]21C`, the result in the experiment on CRL-7250 and in the experiment with HEK293 was inactive.
Regarding `CN1Cc2cc(C(=O)N3CCC(C4CCNCC4)CC3)ccc2NC(CC(=O)O)C1=O` (stereo not drawn), the max response was 0.285% with CRL-7250 and -6.55% with HEK293.
Regarding `Nc1c[n+](N2CCOCC2)no1`, the compound was classed as inactive in the experiment with CRL-7250 and with HEK293.
Take `Cc1cccc(C)c1NC(=O)c1cc(S(N)(=O)=O)c(Cl)cc1O`: the result in the experiment on CRL-7250 and with HEK293 was inactive.
Regarding `O=C(CCCCC(=O)Nc1c(I)cc(I)c(C(=O)O)c1I)Nc1c(I)cc(I)c(C(=O)O)c1I`, in the experiment on CRL-7250, the max response was 2.98%. Further, in the experiment on HEK293, the compound was classed as inactive.
For the compound `N=C(N)c1ccc(OCCCOc2ccc(C(=N)N)cc2)cc1`, the max response with CRL-7250 is 2.23%. In addition, the Potency in the experiment with HEK293 was 7.5 µM (active).
Regarding `O=C(Oc1ccccc1)c1ccccc1O`, the compound was classed as inactive in the experiment with CRL-7250 and in the experiment on HEK293.
Take `CCOC(=O)C(=O)CCc1ccccc1`: the max response in the experiment with CRL-7250 is -13.2%; with HEK293 it was 4.19%.
Turning to `CCCCCOc1ccccc1/C(=C\SC)n1ccnc1`, the max response with CRL-7250 was -4.59%. Besides, the Potency with HEK293 was 26.6 µM (active).
In the case of `CC(=O)/C=C/C=C1/C2CCC(C2)C1(C)C` (stereo not drawn), the max response was -8.75% in the experiment on CRL-7250 and -13.1% in the experiment with HEK293.
For the compound `COc1cc(C=O)ccc1O`, the max response in the experiment with CRL-7250 is -1.68%; in the experiment on HEK293, -1.3%.
With `CCOc1c(N2CCOCC2)cnn(C)c1=O`, the max response with CRL-7250 was -1.71%. Further, the compound was classed as inactive in the experiment with HEK293.
As for `CCCc1ncc(C(=O)O)s1`, the max response is -9.12% in the experiment on CRL-7250 and 4.41% with HEK293.
In the case of `CC(=O)OCC(=O)[C@@]1(O)CCC2C3CCC4=CC(=O)CC[C@]4(C)C3[C@@H](O)C[C@@]21C` (stereo partly drawn), the compound was classed as inactive with CRL-7250. Further, the max response with HEK293 is 2.9%.
As for `Cc1cc(O)c(C)c(C)c1O`, the compound was classed as inactive in the experiment on CRL-7250 and with HEK293.
As for `CC(=O)N[C@@H](CCC(N)=O)C(=O)O`, in the experiment on CRL-7250, the max response is -5.46%. Also, the outcome with HEK293 was inactive.
Turning to `Cc1nc2n(c(=O)c1CCN1CCC(C(=O)c3ccc(F)cc3)CC1)CCS2`, the figures for the Potency with CRL-7250 and in the experiment on HEK293 were 9.44 µM (active) and 8.41 µM (active), respectively.
On to `COc1ccc2cc(C=O)ccc2c1`, for which the results for the max response in the experiment on CRL-7250 and with HEK293 were 3.03% and 0.484%, respectively.
`O=C(O)c1ccc(OCCN2CCCCC2)cc1`: the results for the max response with CRL-7250 and in the experiment on HEK293 were 4.52% and -3.98%, respectively.
As for `CCCCOCCOC(=O)c1cccnc1`, the compound was classed as inactive in the experiment with CRL-7250 and with HEK293.
`CCCCCCCCCCCC[N+](C)(C)Cc1ccccc1`: the Potency was 4.22 µM (active) in the experiment on CRL-7250 and 0.841 µM (active) in the experiment on HEK293.
Turning to `CCOC(=O)N1CCC(Nc2ccc(Cl)cc2N)CC1`, the max response in the experiment on CRL-7250 was 2.37%; in the experiment on HEK293, -13.9%.
In the case of `CSc1ccc(/C=C2/C(C)=C(CC(=O)O)c3cc(F)ccc32)cc1`, in the experiment on CRL-7250, the compound was called inactive. In addition, the max response with HEK293 is 0.521%.
Consider `CCc1cccc2c(CCO)c[nH]c12`, for which the max response was -8.62% with CRL-7250 and -6.21% in the experiment with HEK293.
For the compound `NC(=O)NC1N=C([O][Al])NC1=O` (stereo not drawn), the call with CRL-7250 and with HEK293 was inactive.
As for `C1N2CN3CN1CN(C2)C3`, the compound was classed as inactive in the experiment with CRL-7250 and in the experiment with HEK293.
For the compound `Cn1c(=O)c2c(ncn2CC(=O)O)n(C)c1=O`, the max response with CRL-7250 is -0.788%; in the experiment on HEK293 it was -8.26%.
In the case of `CCOCCn1c(C2CCN(CCc3ccc(C(C)(C)C(=O)O)cc3)CC2)nc2ccccc21`, the max response was -0.215% in the experiment with CRL-7250 and -1.51% in the experiment on HEK293.
As to `CCc1cc(S(=O)(=O)O)c2cc(C(C)C)cccc1-2`, the max response in the experiment with CRL-7250 was 4.56%; with HEK293 it was -0.992%.
As for `Nc1ccc2c(c1)CN1C(=O)c3ccccc3C1=N2`, the Potency in the experiment on CRL-7250 was 8.2 µM (active); with HEK293 it was 5.8 µM (active).
Consider `Cc1ccc2c(Cl)cc(Cl)c(O)c2n1`, for which the max response was -1.98% in the experiment with CRL-7250 and -23.5% with HEK293.
